SUMO Mot1 rescue – blocks SUMOylation pathway, rescuing yeast Mot1-301 growth. actives 1% (n = 320,000). S. cerevisiae Mot1-301 growth rescue, ATP luminescence, 38.5C; percent above DMSO median, 100 means doubled. growth rescue, % at 18.8 µM;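 active means every valid replicate shows activation above 250% relative to neutral control wells; inactive means the rest, any valid replicate at or below 250%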
Efflux pump inh – blocks antifungal efflux pumps in multiplex yeast assay | S. cerevisiae Candida pump triplex, Nile Red efflux | inhibition, % at 10 µM | actives 0.44% (n = 330,000);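 active means plate passing quality check with inhibition over a set limit, or well fluorescence over plate mean plus 4 SD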;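 further: Nile Red retained in pooled yeast measured as flow cytometry median fluorescence; higher means more Nile Red kept so more efflux inhibition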
SKN-1 inh – inhibitors of C. elegans SKN-1. AID 624304. inhibition, % at 21.8 µM. C. elegans VP596 Pgst-4::GFP/RFP ratio, acrylamide-induced, 24 h. actives 0.49% (n = 360,000);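 active means interference check ratio from 0.5 to 1.5 plus GFP to RFP signal ratio inhibition reaching or exceeding a fixed threshold, cut at about 30% in these data, passing the limit was not always enough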
sPLA2-III inh – Blocks human group III sPLA2 activity | Q9NZ20 | QFRET BODIPY PC-A2 liposome hydrolysis, fluorescence | inhibition, % at 12.2 µM | actives 0.56% (n = 370,000) | AID 743126;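 active means inhibition above mean plus 3 SD of compounds lying within the high and low control bounds, cut at about 19% in these data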
Target sequence (Q9NZ20 whole entry, looked up): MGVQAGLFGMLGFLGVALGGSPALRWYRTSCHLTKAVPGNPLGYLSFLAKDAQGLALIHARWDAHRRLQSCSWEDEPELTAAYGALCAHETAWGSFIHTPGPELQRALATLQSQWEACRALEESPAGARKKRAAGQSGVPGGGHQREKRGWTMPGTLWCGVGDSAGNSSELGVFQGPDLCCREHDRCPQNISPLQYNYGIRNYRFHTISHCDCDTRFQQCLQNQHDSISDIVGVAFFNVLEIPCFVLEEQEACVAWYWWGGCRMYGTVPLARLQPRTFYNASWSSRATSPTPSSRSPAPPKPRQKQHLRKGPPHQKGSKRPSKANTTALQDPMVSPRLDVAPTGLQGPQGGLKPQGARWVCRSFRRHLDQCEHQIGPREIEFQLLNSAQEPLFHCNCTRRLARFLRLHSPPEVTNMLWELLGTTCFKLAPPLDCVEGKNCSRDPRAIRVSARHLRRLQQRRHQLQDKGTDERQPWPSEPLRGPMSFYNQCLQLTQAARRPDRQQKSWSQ
hGIII sPLA2 conf – human GIII-sPLA2 inhibition, confirmation | shares compounds with sPLA2-III inh | recombinant hGIII-sPLA2, BODIPY PC-A2 QFRET fluorescence | inhibition, % at 12.2 µM | actives 34% (n = 2,000) | AID 743280;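 active means mean inhibition across triplicates above the hit cutoff set in the earlier primary screen, cut at about 19% in these data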
BODIPY interf – optically interferes with 535nm fluorescence in sPLA2 counter-screen; shares compounds with sPLA2-III inh; BODIPY FL product fluorescence interference, QFRET; inhibition, % at 12.2 µM; actives 8.5% (n = 2,000); AID 743282;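 active means average inhibition above the solvent-only control mean plus 3 SD, cut at about 6% in these data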
535nm interf DR – counter-screen for HGIII-sPLA2 inhibitors: 535nm fluorescence interference, dose response. BODIPY FL product fluorescence interference, cell-free. shares compounds with sPLA2-III inh. 240 tested, under 10 active. IC50, µM;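 active means IC50 at or below 10 µM; inactive means IC50 above 10 µM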
Hits are given with their value; 0 = inactive; - = not tested or not shown. Rows were chosen to be rich in hits. Some 2.2% of all compounds tested hit in one or more screens of this group.

SMILES | SUMO Mot1 rescue | Efflux pump inh | SKN-1 inh | sPLA2-III inh | hGIII sPLA2 conf | BODIPY interf | others
CCCn1c(NC(=S)Nc2ccccc2)nc2ccccc21 | 0 | 0 | 0 | 37 | 48 | 0 | 535nm interf DR=0
C[C@@H]1CCCCO[C@@H](CN(C)Cc2ccccc2)[C@@H](C)CN([C@H](C)CO)C(=O)c2cc(N(C)C)ccc2O1 | - | - | 0 | 24 | 0 | 0
CSCCC(NC(=O)c1ccccc1Cl)C(=O)N1CCN(C(C)=O)CC1 (configuration not stated) | 0 | 0 | 0 | 0 | - | -
CC(C)c1nccn1S(=O)(=O)c1cccc([N+](=O)[O-])c1 | 0 | 0 | 0 | 19 | 0 | 0
N=C(N)SCc1ccc(Cl)c2ccccc12 | - | - | 0 | 45 | 32 | 0 | 535nm interf DR=0
CCn1c(CSc2nnc(-c3cccnc3)n2-c2ccccc2C)nc2cc(C(=O)O)ccc21 | 0 | 0 | - | - | - | -
COc1cc2c(cc1OC)C(C)N(C(=O)Nc1ccccc1)CC2 (configuration not stated) | 0 | 0 | 0 | 0 | - | -
CC/C(=C\c1ccc(N(C)C)cc1)c1ccncc1 | - | - | 67 | 23 | 20 | 0
CC(=O)CC[C@@H]1CC[C@]2(CCCN(S(C)(=O)=O)C2)O1 | - | - | - | 22 | 0 | 0
COc1ccc(C2CC(=O)C(c3cccc(Cl)c3)=CN2Cc2ccccc2)cc1 (configuration not stated) | - | - | - | 0 | - | -
Cc1cc(Nc2nn(C)c(N)c2C#N)ccc1F | 0 | 0 | 0 | 0 | - | -
COc1cccc(/C=N/NC(=O)CNC(=O)c2ccncc2)c1O | 0 | 0 | 0 | 0 | - | -
COc1cc(/C=N/O)cc(Br)c1OC | 0 | 0 | 0 | 0 | - | -
COc1ccc2c(c1)OC[C@H]1[C@H]2N2C(=O)c3cc(OC)ccc3NC(=O)[C@@]2(C)[C@H]1c1ccccc1 | 356 | - | 0 | 37 | 27 | 0
CCOc1ccc(C(=O)Nc2nncs2)cc1OCC | 0 | 0 | 0 | 22 | 0 | 0
CCC(C)(NC(=O)c1ccccc1)C(=O)O (configuration not stated) | 0 | 0 | 0 | 23 | 0 | 0
CC(C)(CO)Cc1cc(C(C)(C)C)c(O)c(C(C)(C)C)c1 | 0 | 0 | 0 | 20 | 0 | 0
Cn1c(Cc2cccs2)nnc1SCC(=O)Nc1ccc2c(c1)OCCO2 | - | - | - | 0 | - | -
CCOC(=O)[C@H]1[C@H]2COc3cc(OC)ccc3[C@@H]2N2C(=O)c3ccc(F)cc3NC(=O)[C@@]12C | 0 | 0 | 0 | 0 | - | -
CC1=NN(c2ccccc2)C(=O)/C1=C/C=C/c1ccccc1 | 0 | 0 | 0 | 23 | 46 | 11
O=C(/C=C/c1ccccc1Cl)NCc1ccccc1 | 0 | 0 | 0 | 0 | - | -
C=CCN(C(=O)CCC(=O)Nc1cc(C)on1)C(C(=O)NC(C)(C)C)c1cccc(OC)c1OC (configuration not stated) | 0 | 0 | 0 | 0 | - | -
O=C(NC(=S)NCCN1CCOCC1)c1ccc(Cl)cc1Cl | 0 | 0 | 0 | 21 | 0 | 0
CCCOc1ccc(-c2nc(N3CCN(CC)CC3)c3ccccc3n2)cc1 | 0 | 0 | 0 | 0 | - | -
O=C(NCc1ccccc1)N1CCNCC1 | 0 | 0 | 0 | 22 | 0 | 0
SMILES | SUMO Mot1 rescue | Efflux pump inh | SKN-1 inh | sPLA2-III inh | hGIII sPLA2 conf | BODIPY interf | others
COCCSc1ccccc1C(=O)Nc1ccc(S(=O)(=O)N2CCOCC2)cc1 | 0 | 0 | 0 | 0 | - | -
Cc1ccccc1NC(=S)NCc1ccc(Cl)cc1 | 0 | 0 | 0 | 0 | - | -
O=C(O)CC/C(=C\c1ccc(N2CCCC2)c([N+](=O)[O-])c1)c1nc2ccccc2s1 | 0 | 0 | 0 | 0 | - | -
COc1cc2c(cc1OC)C1(C)N(CC2)C(C(C)=O)=NN1c1ccc(Cl)cc1 (configuration not stated) | 0 | 0 | 0 | 20 | 0 | 0
O=C(O)c1ccc([N+](=O)[O-])c2c1C(=O)c1ccccc1C2=O | 0 | 0 | 0 | 0 | - | -
COCCCNC(=O)[C@H]1O[C@@H](n2cnc3c(=O)[nH]c(N)nc32)[C@H](O)[C@@H]1O | - | - | - | 0 | - | -
Cc1cc(-c2n[nH]c(=S)n2CC(C)C)cs1 | 0 | 0 | 0 | 20 | 24 | 0
CCN(CC)c1ccc(C(=C2C=CC(=[N+](CC)CC)C=C2)c2ccc(N(CC)CC)cc2)cc1 | - | - | 0 | 60 | 61 | 0 | 535nm interf DR=0
CC(C)CNc1nc(S(=O)(=O)c2ccccc2)c(Cl)s1 | 0 | 0 | 0 | 0 | - | -
CN(Cc1ccccc1)C(=O)c1csc([C@@H]2O[C@H](CO)[C@@H](O)[C@H]2O)n1 | - | - | 0 | 20 | 0 | 0
OCC1(O)OC[C@@H](O)[C@H]1O (some centres not stated) | 0 | 0 | 0 | 0 | - | -
CCOc1ccc(C(=O)NCCc2cnc[nH]2)cc1OCC | 0 | 0 | 0 | 0 | - | -
CCN(CC)c1ccc(NC(=O)CSc2nc3ccccc3c(=O)n2-c2ccc(C)cc2)cc1 | - | - | - | 28 | 30 | 0 | 535nm interf DR=0
CC1(C(=O)NS(=O)(=O)C2CC2)CCN(C(=O)c2ccc(F)c(Cl)c2)C1 (configuration not stated) | - | - | 0 | 0 | - | -
CCOc1cc(C(=O)NC)cc(OCC)c1OCC | 0 | 0 | 0 | 20 | 0 | 0
Cc1ccc(NC(=S)NNC(=O)CSc2nc3ccccc3c(=O)n2-c2ccc(Cl)cc2)cc1 | - | - | - | 29 | 24 | 0
CCn1c(NC(=S)Nc2ccccc2)nc2ccccc21 | 0 | 0 | 0 | 23 | 24 | 0
COc1ccc(Cl)cc1-c1nc(-c2ccc(Br)o2)no1 | 0 | 0 | 0 | 0 | - | -
CCN(CC)CC(=O)Nc1cc(N(C)C)nc2ccccc12 | 0 | 0 | 0 | 20 | 0 | 0
CN1CCc2c(sc(NC(=O)C3CCCCC3)c2C(N)=O)C1 | 0 | 0 | 0 | 0 | - | -
COc1ccc(C(=O)NC(=S)Nc2ccc(N3CCN(C(C)=O)CC3)cc2)cc1[N+](=O)[O-] | 0 | 0 | 0 | 21 | 0 | 0
Cc1ccc(S(=O)(=O)N2C[C@H]3C(=O)C[C@@H](c4ccc(Cl)cc4)N(S(=O)(=O)c4ccc(C)cc4)[C@H]3C[C@H]2c2ccccc2)cc1 | - | - | 0 | 0 | - | -
CCOC(=O)[C@H]1[C@H]2COc3cc(OC)ccc3[C@@H]2N2C(=O)c3cc(F)c(F)cc3NC(=O)[C@@]12C | 0 | - | 0 | 25 | 20 | 0
CCn1c(CNC(=O)c2cccc(C)c2)nnc1SCC(=O)N1CCOCC1 | 0 | 0 | 0 | 0 | - | -
CN(C)N1C(N)=C(C#N)C(c2cccc([N+](=O)[O-])c2)C2=C1CC(C)(C)CC2=O (configuration not stated) | - | - | 0 | 20 | 0 | 0
COc1cccc(C(=O)N[C@H](C(=O)N2CCC[C@H]2C(=O)NCCc2ccccc2Cl)C(C)C)c1 | - | - | - | 0 | - | -
